# Results published in the supplement of paper PMC10849652.
# Targets with a hit are over-represented here; the source holds about 7,900 in all. About 0.6% of all pairs of compound and target were hits. Unmarked numbers belong to inactive results.
# How the values were obtained:
# Assay in all cases: log2 fold change, soluble protein after heating vs DMSO (PISA); higher = thermal stabilisation; K562 cells, 10 uM, 30 min; active = over 0.2 and 3.5 SD of the protein, either way, in both replicates (recomputed)
# IRAK-1-4 Inhibitor I = compound: C1COCCN1CCN2C3=CC=CC=C3N=C2NC(=O)C4=CC(=CC=C4)[N+](=O)[O-] [IRAK-1-4 Inhibitor I]
# Procedure, shortened: (§1)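 K562 cells at 2×10^6 cells/mL were given 10 μM compound for 30 min. Aliquots then went through 3 min of heating across 48°C-58°C, were pooled, and were extracted in PBS with 0.5% NP-40 at 4°C, and the supernatant after 21,000xg for 90 min was quantified by TMTpro 16plex LC-MS/MS with channel sums equalised. Thermal stability relative to control samples, from duplicates, is given as log2 fold change.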
# ibrutinib = compound: C=CC(=O)N1CCC[C@@H](n2nc(-c3ccc(Oc4ccccc4)cc3)c3c(N)ncnc32)C1 [ibrutinib]
# Procedure, shortened: as §1
# [1] = compound: CC(=O)c1cnc2ccc(-c3cc(Cl)c(O)c(Cl)c3)nc2c1N[C@H]1CC[C@H](CN(C)C)CC1
# Procedure, shortened: as §1
# ralimetinib = compound: CC(C)(C)Cn1c(N)nc2ccc(-c3[nH]c(C(C)(C)C)nc3-c3ccc(F)cc3)nc21 [ralimetinib]
# Procedure, shortened: as §1
# [2] = compound: CC(C)(O)CC(=O)NCCn1ccc2ncnc(Nc3ccc(Oc4cccc(C(F)(F)F)c4)c(Cl)c3)c21
# Procedure, shortened: as §1
# [3] = compound: CC(C)C1=C2N=C(C=C(N2N=C1)NCC3=CC=CC=C3)NCCCCCCN
# Procedure, shortened: as §1
# [4] = compound: CC(C)C[C@@H](C=O)NC(=O)[C@H](CC(C)C)NC(=O)[C@H](CC(C)C)NC(=O)OCc1ccccc1
# Procedure, shortened: as §1
# pinometostat = compound: CC(C)N(C[C@H]1O[C@@H](n2cnc3c(N)ncnc32)[C@H](O)[C@@H]1O)[C@H]1C[C@@H](CCc2nc3cc(C(C)(C)C)ccc3[nH]2)C1 [pinometostat]
# Procedure, shortened: as §1
# [5] = compound: CC1=C(C(CC(=O)N1)C2=CC=C(C=C2)C(F)(F)F)C(=O)NC3=C(C=C4C(=C3)C=NN4)F
# Procedure, shortened: as §1
# [6] = compound: CC1=C(C2=C(C=C1)C(=O)C3=CC=CC=C3N2CCCN)C
# Procedure, shortened: as §1
# Sequence of UniProt Q12894 (Q12894 whole entry, looked up): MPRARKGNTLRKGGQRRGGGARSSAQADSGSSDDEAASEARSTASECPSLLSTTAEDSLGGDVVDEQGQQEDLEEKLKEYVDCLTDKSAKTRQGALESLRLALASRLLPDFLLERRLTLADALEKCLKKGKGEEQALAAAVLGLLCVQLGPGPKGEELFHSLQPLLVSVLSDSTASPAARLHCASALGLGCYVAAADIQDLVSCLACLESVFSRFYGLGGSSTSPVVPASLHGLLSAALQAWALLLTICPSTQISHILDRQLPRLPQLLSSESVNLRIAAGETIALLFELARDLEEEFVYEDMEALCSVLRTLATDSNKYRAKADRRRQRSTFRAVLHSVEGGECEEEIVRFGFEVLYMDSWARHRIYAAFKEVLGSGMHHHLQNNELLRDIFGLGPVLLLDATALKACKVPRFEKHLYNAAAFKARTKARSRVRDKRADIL
# Sequence of UniProt Q9NRD1 (Q9NRD1 whole entry, looked up): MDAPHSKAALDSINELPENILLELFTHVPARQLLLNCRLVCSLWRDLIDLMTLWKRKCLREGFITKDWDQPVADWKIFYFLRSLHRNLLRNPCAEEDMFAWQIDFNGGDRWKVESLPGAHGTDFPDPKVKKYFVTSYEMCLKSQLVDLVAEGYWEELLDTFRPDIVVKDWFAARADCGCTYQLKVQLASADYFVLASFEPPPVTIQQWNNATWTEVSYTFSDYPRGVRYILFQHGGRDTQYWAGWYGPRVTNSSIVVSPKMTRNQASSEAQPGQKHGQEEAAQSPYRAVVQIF
# Sequence of UniProt Q1KMD3 (Q1KMD3 whole entry, looked up): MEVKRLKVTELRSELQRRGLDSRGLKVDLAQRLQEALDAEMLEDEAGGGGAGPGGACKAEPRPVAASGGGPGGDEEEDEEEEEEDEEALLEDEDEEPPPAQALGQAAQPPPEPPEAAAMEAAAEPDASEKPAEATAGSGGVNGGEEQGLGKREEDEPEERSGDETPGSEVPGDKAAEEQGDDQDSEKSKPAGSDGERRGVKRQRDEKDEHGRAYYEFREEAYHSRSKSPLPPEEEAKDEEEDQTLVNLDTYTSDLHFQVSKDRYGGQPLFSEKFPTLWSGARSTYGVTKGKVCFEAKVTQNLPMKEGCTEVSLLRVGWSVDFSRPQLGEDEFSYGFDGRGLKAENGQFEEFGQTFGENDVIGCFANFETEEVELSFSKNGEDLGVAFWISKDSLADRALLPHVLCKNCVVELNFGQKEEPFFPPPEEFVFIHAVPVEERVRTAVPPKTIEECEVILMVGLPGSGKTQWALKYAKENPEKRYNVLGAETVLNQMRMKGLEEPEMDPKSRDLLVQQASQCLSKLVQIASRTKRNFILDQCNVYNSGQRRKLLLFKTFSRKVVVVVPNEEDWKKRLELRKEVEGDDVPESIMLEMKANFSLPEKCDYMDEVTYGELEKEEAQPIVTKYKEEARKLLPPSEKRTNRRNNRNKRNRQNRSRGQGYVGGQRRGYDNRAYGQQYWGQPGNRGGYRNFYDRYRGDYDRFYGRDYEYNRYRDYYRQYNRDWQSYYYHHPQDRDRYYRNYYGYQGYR
# Sequence of UniProt Q06546 (Q06546 whole entry, looked up): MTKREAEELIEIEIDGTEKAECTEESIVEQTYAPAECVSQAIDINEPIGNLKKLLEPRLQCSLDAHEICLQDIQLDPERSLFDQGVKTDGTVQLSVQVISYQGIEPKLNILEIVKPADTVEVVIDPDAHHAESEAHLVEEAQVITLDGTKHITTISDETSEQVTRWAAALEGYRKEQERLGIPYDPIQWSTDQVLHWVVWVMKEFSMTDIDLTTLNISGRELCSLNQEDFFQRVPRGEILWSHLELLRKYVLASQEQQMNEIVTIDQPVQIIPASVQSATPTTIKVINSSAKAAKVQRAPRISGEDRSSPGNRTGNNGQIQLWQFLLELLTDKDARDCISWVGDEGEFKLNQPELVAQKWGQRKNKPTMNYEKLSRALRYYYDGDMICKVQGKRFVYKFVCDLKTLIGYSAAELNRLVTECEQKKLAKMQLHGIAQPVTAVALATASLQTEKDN
# Sequence of UniProt Q03014 (Q03014 whole entry, looked up): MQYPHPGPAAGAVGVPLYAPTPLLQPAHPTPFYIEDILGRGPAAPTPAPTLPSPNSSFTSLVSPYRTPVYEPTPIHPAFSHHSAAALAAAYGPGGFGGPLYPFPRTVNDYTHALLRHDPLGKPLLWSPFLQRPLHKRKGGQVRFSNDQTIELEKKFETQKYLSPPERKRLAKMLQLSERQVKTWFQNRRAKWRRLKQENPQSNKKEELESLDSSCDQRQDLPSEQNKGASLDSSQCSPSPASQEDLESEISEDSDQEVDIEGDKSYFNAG
# Sequence of UniProt P04035 (P04035 whole entry, looked up): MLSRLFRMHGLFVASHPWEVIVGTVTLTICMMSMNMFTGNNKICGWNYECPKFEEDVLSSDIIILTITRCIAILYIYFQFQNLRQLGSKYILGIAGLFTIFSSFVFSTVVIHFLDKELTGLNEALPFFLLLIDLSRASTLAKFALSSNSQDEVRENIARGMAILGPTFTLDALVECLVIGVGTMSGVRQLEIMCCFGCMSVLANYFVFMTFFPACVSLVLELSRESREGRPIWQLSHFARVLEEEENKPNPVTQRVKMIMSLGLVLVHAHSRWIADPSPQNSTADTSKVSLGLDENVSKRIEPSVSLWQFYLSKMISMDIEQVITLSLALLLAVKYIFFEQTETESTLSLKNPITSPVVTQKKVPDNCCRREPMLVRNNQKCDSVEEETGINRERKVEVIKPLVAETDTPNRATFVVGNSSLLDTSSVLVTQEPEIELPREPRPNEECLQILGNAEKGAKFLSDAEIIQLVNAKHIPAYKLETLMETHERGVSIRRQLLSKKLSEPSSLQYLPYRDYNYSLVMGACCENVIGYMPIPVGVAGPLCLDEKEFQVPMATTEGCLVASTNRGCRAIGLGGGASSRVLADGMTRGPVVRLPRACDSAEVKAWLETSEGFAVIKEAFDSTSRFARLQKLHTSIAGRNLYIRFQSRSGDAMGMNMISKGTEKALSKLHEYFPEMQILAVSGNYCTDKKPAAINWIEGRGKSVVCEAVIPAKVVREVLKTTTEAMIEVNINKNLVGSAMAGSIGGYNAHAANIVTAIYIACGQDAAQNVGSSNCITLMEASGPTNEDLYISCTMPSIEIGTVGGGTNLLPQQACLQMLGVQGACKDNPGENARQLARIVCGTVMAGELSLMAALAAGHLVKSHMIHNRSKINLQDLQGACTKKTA
# Sequence of UniProt O14929 (O14929 whole entry, looked up): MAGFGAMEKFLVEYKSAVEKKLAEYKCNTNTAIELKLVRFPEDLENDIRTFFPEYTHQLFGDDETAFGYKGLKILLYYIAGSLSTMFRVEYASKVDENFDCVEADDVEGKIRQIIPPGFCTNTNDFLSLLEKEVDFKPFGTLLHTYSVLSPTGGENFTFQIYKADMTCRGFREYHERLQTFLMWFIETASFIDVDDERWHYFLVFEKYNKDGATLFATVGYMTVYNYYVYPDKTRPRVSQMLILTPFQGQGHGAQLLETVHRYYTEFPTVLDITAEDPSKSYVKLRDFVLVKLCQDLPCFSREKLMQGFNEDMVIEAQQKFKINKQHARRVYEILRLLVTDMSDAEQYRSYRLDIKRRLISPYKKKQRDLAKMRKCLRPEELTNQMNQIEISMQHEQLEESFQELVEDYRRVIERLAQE
# Sequence of UniProt Q86YM7 (Q86YM7 whole entry, looked up): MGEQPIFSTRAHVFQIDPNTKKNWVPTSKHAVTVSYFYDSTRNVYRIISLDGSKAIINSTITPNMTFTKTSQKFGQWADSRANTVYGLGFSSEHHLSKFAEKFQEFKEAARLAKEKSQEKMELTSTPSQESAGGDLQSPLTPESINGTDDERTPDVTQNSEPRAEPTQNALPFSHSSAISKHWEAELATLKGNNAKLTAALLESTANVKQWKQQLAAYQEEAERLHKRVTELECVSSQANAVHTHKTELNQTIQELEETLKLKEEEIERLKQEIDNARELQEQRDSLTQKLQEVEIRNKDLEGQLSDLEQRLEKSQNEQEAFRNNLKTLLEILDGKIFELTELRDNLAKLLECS
# Sequence of UniProt O00165 (O00165 whole entry, looked up): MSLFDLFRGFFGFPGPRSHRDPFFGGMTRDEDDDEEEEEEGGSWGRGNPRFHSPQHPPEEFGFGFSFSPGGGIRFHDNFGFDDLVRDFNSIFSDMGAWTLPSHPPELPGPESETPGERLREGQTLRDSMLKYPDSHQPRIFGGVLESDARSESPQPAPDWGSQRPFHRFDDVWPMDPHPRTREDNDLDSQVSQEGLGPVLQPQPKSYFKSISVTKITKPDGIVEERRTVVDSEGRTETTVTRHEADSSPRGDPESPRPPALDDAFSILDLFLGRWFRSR
# Sequence of UniProt Q13889 (Q13889 whole entry, looked up): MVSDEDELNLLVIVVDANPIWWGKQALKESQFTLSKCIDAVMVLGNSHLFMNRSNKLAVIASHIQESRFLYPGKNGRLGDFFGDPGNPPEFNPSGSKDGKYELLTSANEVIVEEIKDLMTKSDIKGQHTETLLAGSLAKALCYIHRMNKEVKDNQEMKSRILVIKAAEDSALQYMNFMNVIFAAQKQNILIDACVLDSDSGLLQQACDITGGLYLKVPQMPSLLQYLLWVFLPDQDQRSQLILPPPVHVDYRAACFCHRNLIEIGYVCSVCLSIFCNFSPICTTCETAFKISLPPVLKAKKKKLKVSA
# Sequence of UniProt P52597 (P52597 whole entry, looked up): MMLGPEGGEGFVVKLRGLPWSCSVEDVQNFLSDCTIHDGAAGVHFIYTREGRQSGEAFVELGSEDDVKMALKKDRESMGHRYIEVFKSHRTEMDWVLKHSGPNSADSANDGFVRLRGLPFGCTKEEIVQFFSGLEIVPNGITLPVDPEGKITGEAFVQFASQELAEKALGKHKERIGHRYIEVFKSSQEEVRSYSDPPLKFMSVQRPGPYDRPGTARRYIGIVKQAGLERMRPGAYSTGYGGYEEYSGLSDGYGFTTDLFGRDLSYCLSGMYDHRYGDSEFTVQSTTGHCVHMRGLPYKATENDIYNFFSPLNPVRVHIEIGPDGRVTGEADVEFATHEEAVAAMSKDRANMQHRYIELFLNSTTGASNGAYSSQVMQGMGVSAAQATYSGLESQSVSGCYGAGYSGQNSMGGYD
Target,log2 fold change (IRAK-1-4 Inhibitor I),log2 fold change (ibrutinib),log2 fold change [1],log2 fold change (ralimetinib),log2 fold change [2],log2 fold change [3],log2 fold change [4],log2 fold change (pinometostat),log2 fold change [5],log2 fold change [6]
GALNT4 (UniProt Q8N4A0),0.038,0.011,-0.061,-0.003,-0.41 (active),-0.041,-0.002,0.014,-0.004,0.072
GYG1 (UniProt P46976),-0.055,0.025,-0.29,0.176,0.029,-0.114,0.064,0.125,0.03,0.035
GOLGB1 isoform 2 (UniProt Q14789),-0.023,-0.032,0.031,0.045,0.05,0.065,0.082,0.102,0.048,-0.051
FHOD1 (UniProt Q9Y613),-0.053,0.011,0.042,0.193,0.035,-0.197,0.148,0.458,0.07,
GNAS (UniProt Q5JWF2),-0.04,0.001,-0.059,0.009,0.022,0.041,-0.009,0,-0.059,0.073
GLS isoform 3 (UniProt O94925),0.011,-0.15,-0.046,-0.19,-0.547 (active),-0.034,-0.04,-0.088,0,-0.068
HBA1 (UniProt P69905),0.002,0.007,-0.03,-0.037,-0.035,0.094,-0.056,0.025,-0.019,0.127
HAX1 (UniProt O00165),-0.017,-0.036,-0.07,0.026,-0.156,-0.498 (active),0.045,0.107,0.047,0.065
IFI30 (UniProt P13284),0.157,0.049,0.088,-0.05,0.063,0.087,-0.012,0.019,-0.008,-0.099
GTF2H3 (UniProt Q13889),-0.06,0.056,0.063,0.049,0.006,0.011,0,0.06,-0.074,0.02
GLS (UniProt O94925),0.051,-0.096,0.002,-0.071,-0.14,0.004,0.032,-0.037,0.008,0.002
HAT1 (UniProt O14929),0.027,-0.009,-0.109,-0.003,-0.027,0.006,-0.022,-0.048,-0.013,-0.03
GABPA (UniProt Q06546),-0.004,-0.014,-0.054,0.001,-0.107,-0.243,-0.013,-0.007,-0.043,-0.175
IFRD2 isoform 2 (UniProt Q12894),0.141,0.063,0.369,-0.045,0.013,0.07,0.019,0.144,-0.116,-1.69 (active)
GLRX3 (UniProt O76003),-0.03,-0.015,0.02,0.002,-0.027,-0.024,-0.033,-0.033,-0.021,-0.025
H2AFX (UniProt P16104),-0.049,0.077,0.044,0.193,0.036,-0.008,0.308,0.368,-0.019,1.02 (active)
HNRNPC isoform 2 (UniProt P07910),-0.332,0.043,-0.365,0.106,0.195,-0.197,0.281,0.238,-0.01,-0.629
GDI1 (UniProt P31150),0.034,0.018,-0.027,-0.057,0.009,0.04,-0.012,-0.008,-0.022,0.011
GYS1 (UniProt P13807),-0.151,0.009,-0.976 (active),0.095,0.158,-0.253,0.141,0.412,0.042,0.046
HDAC7 isoform 5 (UniProt Q8WUI4),0.094,-0.007,-0.561 (active),-0.123,-0.031,0.108,0.036,0.035,0.029,0.065
HMGCR isoform 3 (UniProt P04035),0.037,-0.001,0.022,-0.005,-0.023,0.029,0.383 (active),0.014,0.011,-0.044
GBF1 (UniProt Q92538),-0.033,-0.049,-0.044,0.017,-0.05,-0.088,0.015,0.115,-0.016,0.007
HNRNPUL2 (UniProt Q1KMD3),-0.033,-0.022,-0.014,-0.033,0.024,0.117,0.054,0.107,-0.009,0.023
HHEX (UniProt Q03014),0.045,0.059,0.005,-0.059,-0.064,-0.113,0.189,-0.075,0.086,-0.074
FECH isoform 2 (UniProt P22830),0.408,0.082,0.129,0.159,0.426,-0.691 (active),-0.144,-0.098,-0.457,0.514
HNRNPF (UniProt P52597),-0.143,-0.023,-0.1,0.098,-0.086,-0.279 (active),0.069,0.018,0.05,-0.087
HOMER1 (UniProt Q86YM7),0.104,0.009,-0.043,0.004,0.03,0.034,-0.088,-0.225 (active),0.038,0.093
GSK3B isoform 2 (UniProt P49841),0.017,0.019,0.144,-0.005,-0.07,0.004,-0.031,-0.022,-0.008,-0.017
FBXO6 (UniProt Q9NRD1),-0.015,0.015,-0.068,0.004,-0.127,0.437 (active),-0.046,-0.021,-0.043,0.068
GATA1 (UniProt P15976),0.038,0.015,0.051,0.041,0.027,0.047,0.088,0.027,0.081,-0.368 (active)
